# Shown is part of a subset that was picked to be rich in hits.
# Pf Dd2 inh: Plasmodium falciparum Dd2 growth inhibition | 120,000 tested, 4.3% active | P. falciparum Dd2 growth, SYBR Green, 72 h | Potency, µM (top dose mostly 28.9 µM), without a hit: at the highest dose activity, negative = inhibition, most hits filed as inhibitors | AID 1347417; active = well fitted inhibition curve with a large enough effect;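 note: plate controls were DMSO vehicle for no effect and reference drug for full effect; nearly all actives have a fitted effect of over 65% in size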
#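 Infected erythrocytes (Dd2, 0.3% parasitemia, 2.5% hematocrit final) are added to compound in RPMI-1640/Albumax II medium, grown 72 h at 37C in low oxygen, then lysed with saponin/Triton-X containing SYBR Green and read by fluorescence.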
# * hit, by the source's call; i = inactive; ! = not active in a repeat; [ ] = remark or other dose. Potency is the fitted concentration of half-maximal effect.
SMILES,Pf Dd2 inh
CN1C[C@H](NCc2ccc(F)cc2)CCC[C@@H](C(=O)NC2CC2)CC1=O,6%[44.1 µM]
COC[C@@H]1CN(c2cnccn2)C[C@H]1C(=O)Nc1cccnc1,-5%
CN(Cc1ccc(F)cc1)Cc1ccc(-c2ccccc2)cc1,-11%[44.1 µM]
Cc1ccc(NC(=O)Nc2ccc(C)n(CC(=O)NC(C)c3cccnc3)c2=O)cc1 (stereo not given),i
O=C(COc1ccc(-c2nnc3n2CCCC3)cc1)NCc1ccc2c(c1)OCO2,10µM*
Cc1ccc(-c2cccc(CN3CCCC(c4nc5ccc(C)cc5c(=O)[nH]4)C3)c2)c(C)c1 (stereo not given),7.9µM*!
Cc1nsc(NC(=O)N2CCC(N)CC2)n1,3%
C#CCNC(=O)C[C@@H]1c2nc(NC(=O)c3ccc(C(C)(C)C)cc3)sc2C[C@@H]2[C@](C)(CO)[C@H](O)CC[C@]21C,4µM*
O=C(c1ccc(SCCO)cc1)N1CCCC(CO)(CC2CC2)C1 (stereo not given),1%
COc1cc(Cl)ccc1C(=O)N[C@@H]1C[C@H]2C(=O)N(C)CC(=O)N2C1,21%
COc1ccc(CCNC(=O)C(=O)Nc2ccc(C)c(C)c2)cc1,20%
Clc1ccc(CN2CCC(CNc3ncnc4onc(-c5ccc(Cl)cc5)c34)CC2)cc1,4.5µM*
CCOC(=O)c1c(-c2ccc(OC)c(OC)c2)csc1NC(=O)c1ccc(F)cc1,6%
CC1=C(C(=O)OC(C)C)C(c2cccc(F)c2)N2C(CC(=O)NCc3ccco3)=CSC2=N1 (stereo not given),-16%
CC(C)Cc1ccc(CN2CCN3C(=O)CNC(=O)C3C2)cc1 (stereo not given),-5%
COCC(=O)NC1CCN(C(=O)N2CC3CC(C2)[C@H]2CCCC(=O)N2C3)CC1 (stereo not given in full),-16%
Cn1ccc(CN2CCn3c(nn(-c4ccc(F)cc4F)c3=O)C2)c1,8.9µM*
Cc1ccc(-c2nc(NCc3ccncc3)ncc2C(=O)O)cc1,43%
O=C(CCc1ccccc1)N1C[C@H]2OC(=O)N(CCCN3CCOCC3)[C@H]2C1,0%
COc1cccc(C(=O)N2C(C(=O)NC(C)C)COC23CCN(C(=O)CC(C)(C)C)CC3)c1 (stereo not given),-1%
COC[C@H]1CCCN1Cc1cn(Cc2ccccc2)nc1-c1cc2ccccc2o1,7.9µM*
CC1(COc2ccccc2)COc2ccc(C(=O)N3CCOCC3c3ccncc3)cc2N1 (stereo not given),i
CCCCN(C)CCCNC(=O)c1ccc2nc(N3CCCCC3)sc2c1,8.9µM*
CN(C)Cc1ccc(-c2cc(-c3cn[nH]c3)c3cncn3c2)cc1,11%[44.1 µM]
COc1cccc(CN2CCC3(CC2)CN(c2ncccn2)CC3CO)n1 (stereo not given),-10%
SMILES,Pf Dd2 inh
Cc1ccc(CCNC(=O)Cn2c(-c3cccs3)cc3ccccc32)cc1,13µM*
O=C1NCc2ccccc2CC12CCN(Cc1ccc(Cl)s1)C2 (stereo not given),-7%
COc1ccc(C(=O)N2CCC3(CC(C)=NO3)C2)cc1 (stereo not given),5%[44.1 µM]
CCC1(N2CCN(C(=O)c3ccc(F)c(Cl)c3)CC2)CCN(C(=O)NC)C1 (stereo not given),i
O=C(Nc1ccc(Cl)cc1Cl)c1cnn2c1CN(C(=O)c1cccnc1)CC2,-3%
Cc1cc(C)cc(C(=O)N2CCN(C3CCN(Cc4cccnc4)C3=O)CC2)c1 (stereo not given),-19%
CCOC(=O)c1cc(-c2ccccc2)n(CCC(=O)Nc2cc(C)cc(C)c2)c1C,3.2µM*
COCC1CN(C(C)=O)CC12CCN(C(=O)c1nn(C)c3ccccc13)CC2 (stereo not given),i
COCC1CN(C2CCC2)CC12CCN(C(=O)Cc1ccccc1F)CC2 (stereo not given),5.6µM*
O=C(Nc1ccc2c(c1)OCO2)C1CCCN(c2cnn(Cc3ccccc3)c(=O)c2)C1 (stereo not given),10µM*
CN(C)Cc1ccc(-c2ccc(CO)cc2CO)cc1,-26%
Cc1c(-c2ccccc2)c(=O)oc2c(CN3CCN(C)CC3)c(O)ccc12,4µM*
Cn1ncc(N2CCCC(CC(=O)NCc3cc(F)cc(F)c3)C2)cc1=O (stereo not given),21%
COc1ccc(NC(=O)C2=C(C)Nc3ncnn3C2c2ccccn2)cc1 (stereo not given),12%
Cc1cc(C)c2oc(-c3ccc(NC(=O)c4cc(Br)ccc4Cl)cc3)nc2c1,10µM*
COc1ccc(NC(=O)CCC2CCCN(C(=O)c3csc(C(C)=O)c3)C2)cc1Cl (stereo not given),i
COc1ccc(-c2cc3c(=O)n(CCNC(=O)Cc4ccsc4)ccn3n2)cc1,-17%
COc1ccc(CN2C(=O)[C@@H]3C[C@@H](O)CN3C3(CN(Cc4ccc(NC(C)=O)cc4)C3)C2=O)cc1,8%
Cc1ccc(S(=O)(=O)c2cn(Cc3ccc(F)cc3)c3cc(F)c(F)cc3c2=O)cc1,13%
Cc1ccc(C)c2sc(N3CCN(C(=O)c4ccco4)CC3)nc12,9%
CCOc1ccc(C(=O)N2CC(=O)Nc3ccc(F)cc3C2c2ccc(F)cc2)cc1 (stereo not given),9%
Cc1ccc(CNC(=O)N2CCCCCCNC(=O)[C@@H]3C[C@@H](C(=O)NCCc4cnc[nH]4)C[C@@H]32)cc1,-27%
N#Cc1cccc(CN2CC[C@@H]3OCC(=O)N(Cc4c[nH]c5ccccc45)[C@H]3CC2)c1,i
COc1ccc(OCC(=O)NCC(c2ccc(OC)cc2)N2CCCCC2)cc1 (stereo not given),8.9µM*
CCOCCOc1cccc(C(=O)N2CCC3(CCNCC3)CC2)c1,-6%
SMILES,Pf Dd2 inh
CNC(=O)[C@@H]1C[C@H](n2cc(CNC(=O)Nc3cccc(Cl)c3)nn2)CN1,0%
COCCNc1c(-c2noc(C)c2C(=O)Nc2ccc(F)c(OC)c2)cnn1C,1%[44.1 µM]
CS(=O)(=O)N1CCc2cc(S(=O)(=O)NCc3ccccc3Cl)ccc21,3.2µM*
CN1CCN(Cc2nc(C3(O)CCN(Cc4ccc(C(F)(F)F)cc4)CC3)cs2)CC1,i
CN1C(=O)CC(C(=O)O)C12CCN(C(=O)CCc1cccnc1)CC2 (stereo not given),-11%
Cc1ccc(-n2c(C3CCN(C(=O)C4(c5ccccc5)CC4)CC3)n[nH]c2=O)cc1,-5%
Cc1ccc(-c2cc(-c3ccc(=O)[nH]c3)c3cncn3c2)cn1,47%[44.1 µM]
CCN(C)S(=O)(=O)NCC1CCN(c2cnn(C)c(=O)c2)C1 (stereo not given),12%
Cc1ccc(C)c(CNC(=O)Cn2c(C)ccc(NS(=O)(=O)c3ccccc3)c2=O)c1,7%
Cn1c(CN2CCN(c3ccc(C#N)cn3)CC2)nnc1C1CC(N)C1 (stereo not given),-14%
CCOCCCNC(=O)N1CCOc2ccc(CN(CC)CC)cc2C1,i
CCS(=O)(=O)N(C1CC1)C1CCOC2(CCN(C(=O)Cc3cccc(C)c3)CC2)C1 (stereo not given),i
Cc1noc(C)c1Cc1ccc(C(=O)NCC2Cn3cccc3C(=O)N2C)o1 (stereo not given),17%
O=C(c1ccc[n+]([O-])c1)N1CCOC(CC(c2ccccc2)c2ccccc2)C1 (stereo not given),-23%
COc1ccccc1-c1[nH]nc2ncc(C(=O)NCCc3ccccn3)nc12,-19%[44.1 µM]
COc1cc(CN2CCN(S(=O)(=O)c3ccccc3)CC2)cc(OC)c1O,-8%
COc1ccc(CNC(=O)N2CCCCCCNC(=O)[C@@H]3CCCC[C@@H]32)cc1,-10%
COc1ccc(-c2ccc3c(c2)C(=O)N2CCN(C(=O)CC(C)(C)C)C[C@@H]2C(=O)N3)cc1,i
COc1ccc(-c2cnc(Nc3ccc(CN4CCN(C)CC4)cc3)c3c2CCO3)cn1,6.3µM*
O=C1CO[C@H]2CN(c3ncccn3)C[C@H]2N1CC1CCCCC1,i
CCc1ccccc1Nc1nn2c(=O)c3ccc(C(=O)Nc4cc(C)cc(C)c4)cc3nc2s1,-2%
